High-throughput results (PubChem)
The list is not random: actives were taken first. Their share in the collection is about 17%.
TDP1 inh: inhibitors of human tyrosyl-DNA phosphodiesterase TDP1; Q9NUW8; recombinant TDP1, AlphaScreen DNA substrate cleavage; Potency, µM (titrated, usually from 130 µM), usual class: inhibitors; actives 0.28% (n = 350,000); note: nearly all actives have a fitted effect of over 40% in size
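Signal: AlphaScreen proximity between streptavidin donor and anti-FITC acceptor beads on intact substrate. Reaction: Tdp1 1 nM, substrate 15 nM final, 5 min RT after 15 min compound preincubation.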
ClpP mod: qHTS Assay for Activators of ClpP; purified B. subtilis ClpP, FRET peptide cleavage, 20 min; Potency, µM (series often up to 57.5 µM); ATP-dependent Clp protease proteolytic subunit (Bacillus subtilis (strain 168)), P80244; actives 1.9% (n = 340,000); active = well fitted falling curve with a large enough effect; inconclusive = small, poorly fitted or top-dose-only effect; inactive = no such curve, though single readings can be large or run the other way; note: the source files actives as falling curves though it sought activators and does not explain the sign; nearly all actives have a fitted effect of over 65% in size
Target sequence (P80244 whole entry, looked up): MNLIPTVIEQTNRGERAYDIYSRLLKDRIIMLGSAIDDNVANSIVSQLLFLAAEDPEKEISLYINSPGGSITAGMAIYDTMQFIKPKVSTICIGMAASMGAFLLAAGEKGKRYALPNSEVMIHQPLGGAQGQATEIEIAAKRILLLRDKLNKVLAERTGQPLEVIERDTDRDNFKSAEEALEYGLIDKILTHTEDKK
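FRET quenching reversal measured ClpP activation: 10 microg/mL B. subtilis ClpP at pH 8 with the FRET-FV decapeptide, read at 430 nm after 320 nm excitation. The 20-min minus 0-min signal was scaled between DMSO/no-enzyme wells and ADEP (5.8 microM final).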
TDP1 cell noCPT: qHTS for Inhibitors of human tyrosyl-DNA phosphodiesterase 1 (TDP1): qHTS in cells in absence of CPT; DT40 Tdp1-/- hTDP1 cells, no CPT, ATP luminescence, 48 h; Potency, µM (titrated, usually from 46.2 µM), actives largely listed as inhibitors; actives 15% (n = 420,000); AID 686978, 2013; note: nearly all actives have a fitted effect of over 55% in size
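DT40 Tdp1-/-;hTDP1 cells, no CPT (DMSO vehicle only), 400 cells/well; compounds pin-transferred; ≥48 hr, 37 °C; CellTiter-Glo 30 min RT dark, luminescence read.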
DT40 TDP1 CPT: DT40-hTDP1 cell growth loss with CPT; Potency, µM (titrated, usually from 46.2 µM), hits mostly inhibitors; actives 12% (n = 420,000); chicken DT40 Tdp1-/-;hTDP1 cells + 20 nM CPT, ATP luminescence, 48 h; note: nearly all actives have a fitted effect of over 55% in size
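Chicken DT40 Tdp1-/- cells stably complemented with human TDP1 were seeded at 400 cells/well in medium containing 20 nM camptothecin, exposed to pin-transferred compounds, and grown at 37 °C for at least 48 hr. Viability was read as ATP luminescence.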
Hits are given with their value; [ ] = dose if it differs, or a comment. Unless noted, calls come from the whole dose curve; as a rule, active = well fitted curve in the direction sought with a large enough effect; inconclusive = small, poorly fitted or top-dose-only effect, or another doubt; inactive = no such curve, though single readings can be large; an effect the other way counts as inactive or inconclusive.

For COc1ccc(NC(=O)CCSc2nc(-c3ccco3)cc(C(F)(F)F)n2)cc1 the results were TDP1 inh inactive, ClpP mod inactive, TDP1 cell noCPT inactive and DT40 TDP1 CPT inactive.
Screening Cc1ccc(CNC(=O)CN(C)C2=NS(=O)(=O)c3ccccc32)cc1 returned TDP1 inh inactive, ClpP mod inactive, TDP1 cell noCPT 9.2µM and DT40 TDP1 CPT 13µM.
N#Cc1nc(COc2ccccc2Cl)oc1NCCc1ccccc1 was read as TDP1 inh inactive, ClpP mod inactive, TDP1 cell noCPT 16µM and DT40 TDP1 CPT inconclusive.
For Cc1cc2nc3n(c2cc1C)CC1CC(C(=O)NCc2cccc(Br)c2)N(C)C31 (stereo not given) the results were TDP1 inh inactive, ClpP mod inactive, TDP1 cell noCPT inactive and DT40 TDP1 CPT inactive.
CC1(C(=O)NCc2ccc(Cl)cc2)CCN1C(=O)Cc1cccc2ccccc12 (stereo not given) was read as ClpP mod inactive, TDP1 cell noCPT inconclusive and DT40 TDP1 CPT inconclusive.
For Cc1cccc(C)c1NC(=O)CSc1ncnc2[nH]ncc12 the results were TDP1 inh inactive, ClpP mod inactive, TDP1 cell noCPT inactive and DT40 TDP1 CPT inactive.
Screening N/C(=N\OC(=O)N1c2ccccc2Sc2ccccc21)c1ccccc1 returned TDP1 inh inactive, ClpP mod inactive, TDP1 cell noCPT inconclusive and DT40 TDP1 CPT inconclusive.
CCN(CC)CCCNC(=O)C1c2ccccc2Oc2ccccc21 was read as TDP1 inh inactive, ClpP mod inactive, TDP1 cell noCPT inactive and DT40 TDP1 CPT inactive.
COc1ccc(-c2cc(C(=O)OCC(=O)N3CCCCC3)c3ccccc3n2)cc1OC was read as TDP1 inh inactive, ClpP mod inactive, TDP1 cell noCPT 20.6µM and DT40 TDP1 CPT inconclusive.
For C=CCN(C(C(=O)OC)C(C)C)S(=O)(=O)C=C (stereo not given) the results were TDP1 inh inactive.
CCOc1cc(Br)c(C(=O)O)cc1OCC was read as TDP1 inh inactive, ClpP mod inactive, TDP1 cell noCPT inactive and DT40 TDP1 CPT inactive.
For COc1ccc(-c2ccc(CCC(=O)O)o2)cc1 the results were TDP1 inh inactive, TDP1 cell noCPT inconclusive and DT40 TDP1 CPT 20.6µM.
COC(=O)c1c(NC(=O)c2c(-c3ccccc3Cl)noc2C)sc2c1CCC2 was read as TDP1 inh inactive, ClpP mod 31.6µM, TDP1 cell noCPT 17.8µM and DT40 TDP1 CPT 17.8µM.
`CN(CC(=O)Nc1cccc(F)c1)CC(=O)Nc1cccc(S(=O)(=O)N2CCCCC2)c1` gave TDP1 inh inactive, ClpP mod inactive, TDP1 cell noCPT 21µM and DT40 TDP1 CPT inconclusive.
For COc1cc(C(=O)Nc2ccc(Cl)c([N+](=O)[O-])c2)cc(OC)c1OC the results were TDP1 inh inactive, TDP1 cell noCPT inactive and DT40 TDP1 CPT inactive.
`Cc1ccc(N2CC(NC(=O)CCc3ccccc3)CC2=O)cc1C` (stereo not given) gave TDP1 inh inactive, ClpP mod inactive, TDP1 cell noCPT inactive and DT40 TDP1 CPT inactive.
CCOc1ccccc1NC(=O)c1cc2c(=O)n(Cc3cccnc3)ccc2nc1C was read as TDP1 inh inactive, ClpP mod inactive, TDP1 cell noCPT inactive and DT40 TDP1 CPT inactive.
Screening COCCNC(=S)N1CCC(NC(=O)c2ccco2)CC1 returned TDP1 inh inactive, TDP1 cell noCPT inactive and DT40 TDP1 CPT inactive.
`CN(C)c1ccc(NC(=O)CCSc2nc(-c3ccco3)cc(C(F)(F)F)n2)cc1` gave TDP1 inh inactive, ClpP mod inactive, TDP1 cell noCPT 18.4µM and DT40 TDP1 CPT inconclusive.
Screening CCOC(=O)C1CCN(C(=O)Cn2nc(C)n3c(cc4cc(F)ccc43)c2=O)CC1 returned TDP1 inh inactive, ClpP mod inactive, TDP1 cell noCPT inconclusive and DT40 TDP1 CPT inconclusive.
CN(C)S(=O)(=O)c1cccc(NC(=O)c2ccccc2OCc2ccc(F)cc2)c1 was read as ClpP mod 20µM, TDP1 cell noCPT inconclusive and DT40 TDP1 CPT 15µM.
`COc1cc(/C=C2\SC(N)=NC2=O)cc(OC)c1` gave TDP1 inh inactive, ClpP mod inactive, TDP1 cell noCPT inconclusive and DT40 TDP1 CPT 18µM.
CC(C)C[C@H]1COc2cccc(N3CCC[C@H]3CO)c2S(=O)(=O)N1 was read as ClpP mod inactive, TDP1 cell noCPT inactive and DT40 TDP1 CPT inactive.
For O=C1c2ccccc2C(=O)N1c1ccc(S(=O)(=O)N2CCOCC2)cc1 the results were TDP1 inh inactive, ClpP mod inactive, TDP1 cell noCPT inactive and DT40 TDP1 CPT inactive.
Screening COc1cc(C(=S)N2CCCC2)ccc1OCc1ccccc1 returned TDP1 inh inactive, TDP1 cell noCPT inconclusive and DT40 TDP1 CPT inactive.
Screening CC(C)CCN(C(=O)c1csnn1)C(C(=O)NC1CCCCC1)c1ccc(F)cc1 (stereo not given) returned ClpP mod inactive, TDP1 cell noCPT inconclusive and DT40 TDP1 CPT inactive.
For CCc1ccc(CNC(=O)C2CCN(C(=O)N3CC(CC)Oc4ccc(C)cc43)CC2)cc1 (stereo not given) the results were TDP1 inh inactive, ClpP mod inactive, TDP1 cell noCPT 20.6µM and DT40 TDP1 CPT 20.6µM.
`CCc1ccccc1NC(=O)CN(Cc1ccccc1)S(=O)(=O)c1ccc2nc(C)sc2c1` gave TDP1 inh inactive, ClpP mod inactive, TDP1 cell noCPT inconclusive and DT40 TDP1 CPT inconclusive.
`CC(NC(=O)C(=O)Nc1c2c(nn1-c1ccc(F)cc1)CSC2)c1ccccc1` (stereo not given) gave TDP1 inh inactive, ClpP mod inactive, TDP1 cell noCPT 8.2µM and DT40 TDP1 CPT inactive.
O=C1CCCC2=C1C1(CCCCC1)N=C(Nc1nc3ccccc3o1)N2 was read as TDP1 inh inactive, ClpP mod inactive, TDP1 cell noCPT 13µM and DT40 TDP1 CPT inconclusive.
Screening N#Cc1ccc(NS(=O)(=O)c2ccc(-c3cnc(C4CC4)o3)cc2)cc1 returned TDP1 inh inactive, ClpP mod inactive, TDP1 cell noCPT inconclusive and DT40 TDP1 CPT 18µM.
Screening Cc1ccccc1-n1nnnc1SCc1ncc(-c2ccccc2)o1 returned TDP1 inh inactive, ClpP mod 31.6µM, TDP1 cell noCPT inconclusive and DT40 TDP1 CPT inactive.
Screening CC(=O)OC1C2CCC1C([N+]1(C)CCCCC1)CC2 (stereo not given) returned TDP1 inh inactive, TDP1 cell noCPT inactive and DT40 TDP1 CPT inactive.
For CCOC(=O)c1sc2nc3c(SCCC#N)cc(C(=O)c4cc(F)ccc4O)cn3c(=O)c2c1C the results were TDP1 inh inactive, ClpP mod inactive, TDP1 cell noCPT inconclusive and DT40 TDP1 CPT inconclusive.
O=C(CCNC(=O)N1CC(=O)Nc2ccccc21)NCc1ccc(Cl)cc1 was read as ClpP mod inactive, TDP1 cell noCPT inactive and DT40 TDP1 CPT inactive.
For c1ccc(Cn2nnnc2C(c2cccs2)N2CCc3ccccc3C2)cc1 (stereo not given) the results were TDP1 inh inactive, ClpP mod inactive, TDP1 cell noCPT 29.1µM and DT40 TDP1 CPT inconclusive.
Screening Cc1ccc(SCc2nc(-c3ccc(C(=O)NCc4ccc(Cl)cc4)cc3)oc2C)cc1 returned TDP1 inh inactive, ClpP mod inactive, TDP1 cell noCPT 9.2µM and DT40 TDP1 CPT 15µM.
For O=S(=O)(NCCc1cn2ccsc2n1)c1ccc(Cl)cc1 the results were TDP1 inh inactive, ClpP mod inactive, TDP1 cell noCPT inactive and DT40 TDP1 CPT inactive.
COc1cccc(C(=O)Nc2nnc(-c3ccc(Cl)cc3)o2)c1 was read as ClpP mod inactive, TDP1 cell noCPT 10µM and DT40 TDP1 CPT 10µM.
